From the supplement of paper PMC12494721
Counter-ions that a name gives are not always drawn. Unmarked numbers belong to inactive results.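 How the source made its calls: for the amine columns active = adjusted P below 0.05 in both replicates with a change the same way and a mean fold change under 0.8 or over 1.25; inactive = the rest.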

Each compound was assayed on Escherichia coli IAI1 (assay: fold change of Cadaverine concentration vs plate DMSO controls (fold change (ratio)); higher = more amine produced, active = hit call of the paper (significant change in both replicates, either direction)). Conditions: incubation time: 27 h, anaerobic, 37 °C.
How it was run: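 Extracts of whole anaerobic mGAM cultures were analysed for amines by LC–triple-quadrupole MS with dynamic MRM and external calibration curves, with drift corrected within batch. Four gut strains were grown at 37 °C for 27 h in 80 µL wells with compounds at 20 µM final, sweeteners at 50 µM final. Each value expresses fold change over plate DMSO controls. The average of 2 biological replicates is shown.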

Row | Compound | fold change of Cadaverine concentration
1 | O=C(O)c1cc(-c2ccc(F)cc2F)ccc1O [Diflunisal] (20 µM) | 1.02
2 | Fc1ccc([C@@H]2CCNC[C@H]2COc2ccc3c(c2)OCO3)cc1 [Paroxetine hydrochloride] (20 µM) | 1.69 (active)
3 | CCN(CC)CCOC(=O)C1(C2CCCCC2)CCCCC1 [Dicyclomine hydrochloride] (20 µM) | 1
4 | CN1[C@@H]2CC[C@H]1C[C@@H](OC(=O)c1c[nH]c3ccccc13)C2 [Tropisetron hydrochloride] (20 µM) | 0.994
5 | NC(=O)N1c2ccccc2CC(=O)c2ccccc21 [Oxcarbazepine] (20 µM) | 1.02
6 | N=C(NCCCCCCNC(=N)NC(=N)Nc1ccc(Cl)cc1)NC(=N)Nc1ccc(Cl)cc1 [Chlorhexidine] (20 µM) | 1.98 (active)
7 | CC(=O)Nc1ccccc1 [Acetanilide] (20 µM) | 0.982
8 | Nc1nc(N)nc(-c2cc(Cl)ccc2Cl)n1 [Irsogladine maleate] (20 µM) | 1.06
9 | Cc1ccsc1C(=CCCN1CCC[C@@H](C(=O)O)C1)c1sccc1C [Tiagabine hydrochloride] (20 µM) | 1.01
10 | CC(C)NCC(O)c1ccc(O)c(O)c1 (single isomer, unassigned; (-)) [(-) Isoproterenol hydrochloride] (20 µM) | 0.982
11 | CN(C)CCN(Cc1ccccc1)c1ccccn1 [Tripelennamine hydrochloride] (20 µM) | 1.38 (active)
12 | C[C@H](NCc1ccc(OCc2cccc(F)c2)cc1)C(N)=O [Safinamide] (20 µM) | 1.02
13 | Cc1cc(NS(=O)(=O)c2ccc(N)cc2)nc(C)n1 [Sulfisomidine] (20 µM) | 0.993
14 | O=C(O)Cc1ccccc1Nc1c(Cl)cccc1Cl [Diclofenac sodium] (20 µM) | 1.01
15 | CN1CCCN=C1/C=C/c1cccs1 [Pyrantel tartrate] (20 µM) | 1.03
16 | CN(C(=O)C(Cl)Cl)c1ccc(OC(=O)c2ccco2)cc1 [Diloxanide furoate] (20 µM) | 0.973
17 | O=C(Oc1ccccc1)c1ccccc1O [Phenyl salicylate] (20 µM) | 0.916
18 | CCCCC(C)(O)C/C=C/[C@H]1[C@H](O)CC(=O)[C@@H]1CCCCCCC(=O)OC (mixture of isomers) [Misoprostol] (20 µM) | 0.994
19 | Cc1cc(C(C)(C)C)c(O)c(C)c1CC1=NCCN1 [Oxymetazoline hydrochloride] (20 µM) | 0.968
20 | CCN(CC)CCc1nc(-c2ccccc2)no1 [Oxolamine citrate salt] (20 µM) | 1.02

Row | Compound | fold change of Cadaverine concentration
21 | COc1ccc2c(c1)c(CC(=O)OCC(=O)O)c(C)n2C(=O)c1ccc(Cl)cc1 [Acemetacin] (20 µM) | 0.959
22 | Cn1cnc([N+](=O)[O-])c1Sc1ncnc2[nH]cnc12 [Azathioprine] (20 µM) | 0.974
23 | CCOC(=O)c1ccc(N)cc1 [Benzocaine] (20 µM) | 1
24 | COC1=C(OC)C(=O)C(CCCCCCCCCCO)=C(C)C1=O [Idebenone] (20 µM) | 1.05
25 | CC(=O)NCCCS(=O)(=O)O [Acamprosate calcium] (20 µM) | 0.983
26 | CC(C)NCC(O)COc1cccc2[nH]c3ccccc3c12 (centres undefined) [Carazolol] (20 µM) | 0.889
27 | CC(C(=O)O)c1ccc(N2Cc3ccccc3C2=O)cc1 (centres undefined) [Indoprofen] (20 µM) | 0.998
28 | CC1(C)S[C@@H]2[C@H](NC(=O)[C@H](N)c3ccccc3)C(=O)N2[C@H]1C(=O)O [Ampicillin trihydrate] (20 µM) | 2.29 (active)
29 | CCN1CCCC1CNC(=O)c1cc(S(=O)(=O)CC)c(N)cc1OC (centres undefined) [Amisulpride] (20 µM) | 0.987
30 | COC(=O)Nc1nc2cc(C(=O)c3ccc(F)cc3)ccc2[nH]1 [Flubendazol] (20 µM) | 0.956
31 | CCOc1nc2cccc(C(=O)OCc3oc(=O)oc3C)c2n1Cc1ccc(-c2ccccc2-c2noc(=O)[nH]2)cc1 [Azilsartan medoxomil] (20 µM) | 0.997
32 | COc1cc(C(=O)N2CCOCC2)cc(OC)c1OC [Trimetozine] (20 µM) | 0.99
33 | CC(C)NC[C@@H](O)COc1ccc(CC(N)=O)cc1 [(R,+) Atenolol] (20 µM) | 0.921
34 | O=C(O)Cc1sc(-c2ccccc2)nc1-c1ccc(Cl)cc1 [Fentiazac] (20 µM) | 0.966
35 | Nc1nc(CC(=O)Nc2ccc(CCNC[C@H](O)c3ccccc3)cc2)cs1 [Mirabegron] (20 µM) | 1.06
36 | NS(=O)(=O)c1cc2c(cc1Cl)NC(CC1CCCC1)NS2(=O)=O (centres undefined) [Cyclopenthiazide] (20 µM) | 0.979
37 | Cc1cc(/C=C/c2ccc3cc(N(C)C)ccc3[n+]2C)c(C)n1-c1ccccc1 [Pyrvinium pamoate] (20 µM) | 0.966
38 | CN1CCC(=C2c3ccccc3C=Cc3ccccc32)CC1 [Cyproheptadine hydrochloride] (20 µM) | 0.973
39 | Cc1ccccc1OCC(O)CO (centres undefined) [Mephenesin] (20 µM) | 0.927
